The record followed here is PubChem BioAssay (EPA / NIEHS).

Assay [1] can be described thus: ATG_NFI_CIS: Attagene CIS-FACTORIAL HepG2 Assay for human Nuclear Factor I (NFI) (AID 2282989). As to conditions: HepG2 cis-regulatory reporter, NFI response element transcription; actives raise or lower the signal. In short, it runs like this:
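Reporter transcription driven by endogenous transcription factors in HepG2 cells; 24 h treatment. Quantitation by labelled RT-PCR fragments on capillary electrophoresis, gain- or loss-of-signal relative to DMSO.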

Assay [2] deals with Myc proto-oncogene protein (Homo sapiens) (UniProt P01106). Description: ATG_Myc_CIS: Attagene CIS-FACTORIAL HepG2 Assay for human Myelocytomatosis (Myc) Proto-Oncogene Transcription Factor (AID 2282990). As to conditions: HepG2, Attagene cis-reporter transcription factor activity; actives raise or lower the signal. In short, it runs like this:
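DMSO-normalised, bidirectionally fitted reporter mRNA signal. HepG2 cells transfected with cis reporter constructs, treated 24 h; transcripts detected by RT-PCR, 6-FAM primer extension and CE.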

The nature of assay [3]: ATG_NF_kB_CIS: Attagene CIS-FACTORIAL HepG2 Assay for human Nuclear Factor Kappa B (NF-kB) (AID 2282991). To be noted: HepG2 Attagene cis-factorial NF-kB reporter mRNA; actives raise or lower the signal. The method in brief:
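Fluorescence of labelled RT-PCR products separated by capillary electrophoresis gives reporter mRNA levels from transfected HepG2 cells exposed 24 h; values are fitted in both directions relative to DMSO.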

Assay [4] is described as follows: ATG_NRF2_ARE_CIS: Attagene CIS-FACTORIAL HepG2 Assay for human Nuclear Factor Erythroid 2 Related Factor 2 (NFR2) response to Antioxidant Response Elements (ARE) (AID 2282992). As to conditions: HepG2 Attagene ARE/NRF2 reporter, transcription factor activity; actives raise or lower the signal. In short, it runs like this: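 HepG2 cells transiently transfected with multiplexed cis-element reporter constructs, 24 h after chemical dosing; reporter mRNA quantified by RT-PCR, fluorescent primer extension, HpaI digestion and capillary electrophoresis. Bidirectional fit relative to DMSO.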

In assay [5] the target is Cellular tumor antigen p53 (Homo sapiens) (UniProt P04637). Description: ATG_p53_CIS: Attagene CIS-FACTORIAL HepG2 Assay for human p53 Transcription Factor (AID 2282994). To be noted: HepG2 p53 cis-element reporter, Attagene mRNA; actives raise or lower the signal. The method in brief:
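HepG2 cells transiently transfected with cis-regulated multiple reporter transcription units, dosed 24 h. Reporter mRNA measured by RT-PCR, 6-FAM primer extension, HpaI digestion and capillary electrophoresis; bidirectional fit relative to DMSO.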

The target in assay [6] is human Peroxisome Proliferator-activated Receptor alpha (PPARa), PPARA (gene 5465) (UniProt Q07869). Description: ATG_PPARa_TRANS: Attagene TRANS-FACTORIAL HepG2 Assay for human Peroxisome Proliferator-activated Receptor alpha (PPARa) (AID 2283001; active = hit-call score of the fitted dose curve at least 0.9, where 1 is the maximum). The method in brief:
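HepG2 cells transiently transfected with multiplexed GAL4-UAS reporter units and chimeric NR-Gal4 constructs were dosed for 24 h. Reporter mRNA was measured by RT-PCR with fluorescent labelling and capillary electrophoresis; gain of signal fitted against DMSO.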

Assay [7] concerns the target Retinoic acid receptor alpha (Homo sapiens) (UniProt P10276). Description: ATG_RARa_TRANS: Attagene TRANS-FACTORIAL HepG2 Assay for human Retinoic Acid Receptor alpha (RARa) (AID 2283005; active = hit-call score of the fitted dose curve at least 0.9, where 1 is the maximum). The method in brief: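 HepG2 cells transiently transfected with multiple reporter units expressing chimeric RARα-GAL4 fusion, with GAL4-UAS-driven reporters. After 24 h compound exposure, reporter mRNA induction quantified by RT-PCR and capillary electrophoresis with fluorescent labeling; gain-of-signal fitted relative to DMSO control.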

For assay [8], the target named is Peroxisome proliferator-activated receptor gamma (Homo sapiens) (UniProt P37231). Description: ATG_PPARg_TRANS: Attagene TRANS-FACTORIAL HepG2 Assay for human Peroxisome Proliferator-activated Receptor-gamma (PPARg) (AID 2283007; active = hit-call score of the fitted dose curve at least 0.9, where 1 is the maximum). The method in brief: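 Twenty-four hours after chemical dosing of transiently transfected HepG2 cells, isolated RNA was converted to cDNA, reporter sequences amplified and 6-FAM-labelled, then HpaI-digested and analysed by capillary electrophoresis. Signal increase against DMSO was fitted.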
Sequence of Peroxisome proliferator-activated receptor gamma (Homo sapiens) (P37231 whole entry, looked up): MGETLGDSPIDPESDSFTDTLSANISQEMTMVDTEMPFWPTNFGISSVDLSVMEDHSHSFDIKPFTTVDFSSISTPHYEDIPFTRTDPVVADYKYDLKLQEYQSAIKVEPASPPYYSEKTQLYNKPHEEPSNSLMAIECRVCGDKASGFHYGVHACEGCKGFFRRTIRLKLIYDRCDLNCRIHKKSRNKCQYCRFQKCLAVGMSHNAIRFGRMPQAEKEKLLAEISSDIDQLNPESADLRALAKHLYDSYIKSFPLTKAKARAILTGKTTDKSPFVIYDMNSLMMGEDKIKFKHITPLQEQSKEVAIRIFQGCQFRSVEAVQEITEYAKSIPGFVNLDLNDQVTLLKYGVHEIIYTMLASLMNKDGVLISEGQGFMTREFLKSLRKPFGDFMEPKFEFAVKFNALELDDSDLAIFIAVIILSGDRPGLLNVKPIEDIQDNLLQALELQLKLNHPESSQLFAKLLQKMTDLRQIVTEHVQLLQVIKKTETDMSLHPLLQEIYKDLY

Assay [9] concerns the target Nuclear receptor subfamily 1 group I member 2 (Homo sapiens) (UniProt O75469). Description: ATG_PXR_TRANS: Attagene TRANS-FACTORIAL HepG2 Assay for human Pregnane X Receptor (PXR) (AID 2283008; active = hit-call score of the fitted dose curve at least 0.9, where 1 is the maximum). The method in brief:
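HepG2 cells transiently transfected with GAL4-UAS reporter units and PXR-Gal4 chimera, exposed 24 h. Reporter mRNA quantified by RT-PCR, fluorescent labelling, HpaI digestion and capillary electrophoresis; gain of signal vs DMSO.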

Assay [10] addresses human Retinoic Acid Receptor gamma (RARg), RARG (gene 5916) (UniProt P13631). Description: ATG_RARg_TRANS: Attagene TRANS-FACTORIAL HepG2 Assay for human Retinoic Acid Receptor gamma (RARg) (AID 2283009; active = hit-call score of the fitted dose curve at least 0.9, where 1 is the maximum). The method in brief: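 HepG2 cells transiently transfected with multiplexed reporter units expressing chimeric RARg-GAL4 and GAL4-UAS-driven reporters; 24 h compound exposure. Reporter mRNA quantified by RT-PCR with fluorescent labelling and capillary electrophoresis; gain-of-signal fitted relative to DMSO baseline.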

The target in assay [11] is human RAR-related Orphan Receptor gamma (RORg), RORC (gene 6097) (UniProt P51449). Description: ATG_RORg_TRANS: Attagene TRANS-FACTORIAL HepG2 Assay for human RAR-related Orphan Receptor gamma (RORg) (AID 2283011; active = hit-call score of the fitted dose curve at least 0.9, where 1 is the maximum). The method in brief: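 Transient MRTU transfection of HepG2 (TRANS format, exogenous NR-Gal4 chimera). 24 h dosing. Total RNA → oligo(dT) RT → PCR → 6-FAM labelling → HpaI cut → CE. Gain vs DMSO.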
Sequence of human RAR-related Orphan Receptor gamma (RORg), RORC (gene 6097) (P51449 whole entry, looked up, the tested form may be a part): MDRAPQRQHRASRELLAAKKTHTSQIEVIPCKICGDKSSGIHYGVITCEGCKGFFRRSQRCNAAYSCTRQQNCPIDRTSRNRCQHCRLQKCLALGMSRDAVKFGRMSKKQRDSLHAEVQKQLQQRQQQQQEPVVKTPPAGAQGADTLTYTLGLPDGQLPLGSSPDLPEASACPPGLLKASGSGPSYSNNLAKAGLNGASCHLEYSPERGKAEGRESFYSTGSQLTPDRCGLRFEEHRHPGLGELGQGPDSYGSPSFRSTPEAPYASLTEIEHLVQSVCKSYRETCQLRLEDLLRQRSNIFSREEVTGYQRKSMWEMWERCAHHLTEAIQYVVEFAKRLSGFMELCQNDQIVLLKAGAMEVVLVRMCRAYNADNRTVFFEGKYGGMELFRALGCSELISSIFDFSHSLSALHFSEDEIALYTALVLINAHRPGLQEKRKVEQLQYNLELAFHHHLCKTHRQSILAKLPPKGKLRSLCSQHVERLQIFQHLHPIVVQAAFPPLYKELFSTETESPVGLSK

The nature of assay [12]: ATG_Oct_MLP_CIS: Attagene CIS-FACTORIAL HepG2 Assay for human Octamer-Binding Transcription Factor (Oct) (AID 2282993). As to conditions: HepG2 Attagene cis-factorial Oct reporter, mRNA; actives raise or lower the signal. The method in brief:
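Transfected HepG2 cells, 24 h treatment. Reporter mRNA quantified by RT-PCR–capillary electrophoresis; bidirectional fitting against DMSO.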

Assay [13] concerns the target human Retinoic Acid Receptor beta (RARb), RARB (gene 5915) (UniProt P10826). Description: ATG_RARb_TRANS: Attagene TRANS-FACTORIAL HepG2 Assay for human Retinoic Acid Receptor beta (AID 2283004; active = hit-call score of the fitted dose curve at least 0.9, where 1 is the maximum). In short, it runs like this: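 Readout is reporter mRNA induction: RNA reverse-transcribed, PCR-amplified, FAM-labelled, HpaI-cut and resolved by capillary electrophoresis. Transiently transfected HepG2 cells carrying exogenous NR–Gal4 chimeras were dosed for 24 h; activity fitted upward relative to DMSO.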

The target of assay [14] is human Peroxisome Proliferator-activated Receptor delta (PPARd), PPARD (gene 5467) (UniProt Q03181). Description: ATG_PPARd_TRANS: Attagene TRANS-FACTORIAL HepG2 Assay for human Peroxisome Proliferator-activated Receptor delta (PPARd) (AID 2283002; active = hit-call score of the fitted dose curve at least 0.9, where 1 is the maximum). In short, it runs like this:
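Measured quantity: GAL4-UAS reporter transcript induction in HepG2 after 24 h chemical dosing, with NR-Gal4 chimeras supplied by transient transfection. Detection by RT-PCR and capillary electrophoresis; upward fit against DMSO.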

Inconclusive results are not listed. Active and inactive are the calls of the source. Rule for the calls, unless noted: active = hit-call score of the fitted dose curve at least 0.9, where 1 is the maximum; inactive = score below 0.9.

Sequence of Myc proto-oncogene protein (Homo sapiens) (P01106 whole entry, looked up): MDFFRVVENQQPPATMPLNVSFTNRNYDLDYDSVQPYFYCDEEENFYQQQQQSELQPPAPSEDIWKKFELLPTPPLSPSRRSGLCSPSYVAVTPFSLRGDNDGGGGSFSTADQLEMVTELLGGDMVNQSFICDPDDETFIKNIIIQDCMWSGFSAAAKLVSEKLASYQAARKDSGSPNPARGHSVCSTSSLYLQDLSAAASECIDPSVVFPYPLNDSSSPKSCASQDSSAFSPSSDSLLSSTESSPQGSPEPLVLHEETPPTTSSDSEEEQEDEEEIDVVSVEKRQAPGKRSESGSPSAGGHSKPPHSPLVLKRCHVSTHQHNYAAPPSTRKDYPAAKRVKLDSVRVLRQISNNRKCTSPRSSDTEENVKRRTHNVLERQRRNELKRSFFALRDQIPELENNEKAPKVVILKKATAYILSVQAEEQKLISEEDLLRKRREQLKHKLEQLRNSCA
Sequence of Nuclear receptor subfamily 1 group I member 2 (Homo sapiens) (O75469 whole entry, looked up, the tested form may be a part): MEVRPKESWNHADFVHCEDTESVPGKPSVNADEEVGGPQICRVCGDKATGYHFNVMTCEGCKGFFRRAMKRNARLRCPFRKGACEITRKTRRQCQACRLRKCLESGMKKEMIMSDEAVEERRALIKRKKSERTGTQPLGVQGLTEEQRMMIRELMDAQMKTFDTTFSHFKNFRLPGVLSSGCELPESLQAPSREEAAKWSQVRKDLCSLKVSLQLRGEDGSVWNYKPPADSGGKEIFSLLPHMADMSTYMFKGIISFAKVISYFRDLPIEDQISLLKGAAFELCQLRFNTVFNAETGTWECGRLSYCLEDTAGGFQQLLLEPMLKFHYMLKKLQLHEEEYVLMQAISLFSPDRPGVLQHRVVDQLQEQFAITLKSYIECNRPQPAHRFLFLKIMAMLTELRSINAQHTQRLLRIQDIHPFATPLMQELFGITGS
Sequence of Cellular tumor antigen p53 (Homo sapiens) (P04637 whole entry, looked up): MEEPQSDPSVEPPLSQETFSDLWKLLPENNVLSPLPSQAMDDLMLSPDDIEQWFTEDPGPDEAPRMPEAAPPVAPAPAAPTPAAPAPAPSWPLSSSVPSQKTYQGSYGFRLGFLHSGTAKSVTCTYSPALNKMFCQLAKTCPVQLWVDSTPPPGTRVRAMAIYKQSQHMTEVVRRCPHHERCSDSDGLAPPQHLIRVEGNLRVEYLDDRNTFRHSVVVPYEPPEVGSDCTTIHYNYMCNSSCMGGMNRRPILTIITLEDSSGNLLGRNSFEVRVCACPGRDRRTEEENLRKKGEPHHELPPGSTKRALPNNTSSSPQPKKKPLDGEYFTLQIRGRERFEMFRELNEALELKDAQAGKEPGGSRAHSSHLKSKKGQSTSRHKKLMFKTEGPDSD
Sequence of human Retinoic Acid Receptor gamma (RARg), RARG (gene 5916) (P13631 whole entry, looked up, the tested form may be a part): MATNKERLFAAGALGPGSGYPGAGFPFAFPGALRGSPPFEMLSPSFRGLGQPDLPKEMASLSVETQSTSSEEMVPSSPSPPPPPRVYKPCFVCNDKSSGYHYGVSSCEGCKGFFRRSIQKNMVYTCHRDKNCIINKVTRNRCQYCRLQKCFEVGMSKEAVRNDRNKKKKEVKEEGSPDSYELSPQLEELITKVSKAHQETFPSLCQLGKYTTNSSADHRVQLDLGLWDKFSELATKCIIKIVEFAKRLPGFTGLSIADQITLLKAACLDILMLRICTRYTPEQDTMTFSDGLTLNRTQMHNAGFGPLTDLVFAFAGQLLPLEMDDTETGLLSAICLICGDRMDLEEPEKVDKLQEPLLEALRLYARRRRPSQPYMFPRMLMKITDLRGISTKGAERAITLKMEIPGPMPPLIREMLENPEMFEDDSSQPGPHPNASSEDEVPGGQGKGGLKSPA
Sequence of human Peroxisome Proliferator-activated Receptor alpha (PPARa), PPARA (gene 5465) (Q07869 whole entry, looked up, the tested form may be a part): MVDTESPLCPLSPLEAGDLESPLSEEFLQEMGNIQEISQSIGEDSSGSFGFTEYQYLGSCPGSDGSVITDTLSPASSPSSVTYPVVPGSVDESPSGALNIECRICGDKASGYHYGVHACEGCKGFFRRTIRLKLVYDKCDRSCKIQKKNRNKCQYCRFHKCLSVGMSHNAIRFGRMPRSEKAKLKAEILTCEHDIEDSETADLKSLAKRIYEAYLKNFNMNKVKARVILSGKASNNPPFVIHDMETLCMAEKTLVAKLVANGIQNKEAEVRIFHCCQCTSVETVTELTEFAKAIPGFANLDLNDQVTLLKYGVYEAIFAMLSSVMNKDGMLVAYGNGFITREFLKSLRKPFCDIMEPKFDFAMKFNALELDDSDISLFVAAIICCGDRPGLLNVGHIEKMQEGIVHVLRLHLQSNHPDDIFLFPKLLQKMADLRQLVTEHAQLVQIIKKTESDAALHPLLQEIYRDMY
Sequence of Retinoic acid receptor alpha (Homo sapiens) (P10276 whole entry, looked up, the tested form may be a part): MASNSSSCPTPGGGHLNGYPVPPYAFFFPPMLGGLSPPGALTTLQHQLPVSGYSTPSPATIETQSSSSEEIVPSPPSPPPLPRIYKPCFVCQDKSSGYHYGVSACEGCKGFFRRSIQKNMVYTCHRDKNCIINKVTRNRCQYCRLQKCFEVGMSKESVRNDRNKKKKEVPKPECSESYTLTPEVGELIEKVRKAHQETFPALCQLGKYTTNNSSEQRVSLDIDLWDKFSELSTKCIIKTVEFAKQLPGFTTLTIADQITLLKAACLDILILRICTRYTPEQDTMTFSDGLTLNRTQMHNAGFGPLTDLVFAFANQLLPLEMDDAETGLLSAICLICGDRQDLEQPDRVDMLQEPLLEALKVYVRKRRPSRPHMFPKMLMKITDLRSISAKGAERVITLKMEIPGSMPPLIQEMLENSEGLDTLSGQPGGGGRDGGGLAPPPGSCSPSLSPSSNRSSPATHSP
Sequence of human Retinoic Acid Receptor beta (RARb), RARB (gene 5915) (P10826 whole entry, looked up, the tested form may be a part): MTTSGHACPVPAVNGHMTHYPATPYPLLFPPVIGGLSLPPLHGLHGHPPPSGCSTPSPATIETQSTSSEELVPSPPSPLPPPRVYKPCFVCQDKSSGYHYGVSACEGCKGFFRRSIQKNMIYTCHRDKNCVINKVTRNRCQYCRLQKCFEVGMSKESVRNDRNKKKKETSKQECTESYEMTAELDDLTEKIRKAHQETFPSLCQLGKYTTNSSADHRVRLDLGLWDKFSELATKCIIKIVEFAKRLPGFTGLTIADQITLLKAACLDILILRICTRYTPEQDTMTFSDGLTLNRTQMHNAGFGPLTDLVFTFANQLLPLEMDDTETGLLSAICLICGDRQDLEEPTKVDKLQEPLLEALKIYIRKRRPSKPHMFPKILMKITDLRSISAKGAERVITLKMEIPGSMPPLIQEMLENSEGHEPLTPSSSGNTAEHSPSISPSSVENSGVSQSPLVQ
Sequence of human Peroxisome Proliferator-activated Receptor delta (PPARd), PPARD (gene 5467) (Q03181 whole entry, looked up, the tested form may be a part): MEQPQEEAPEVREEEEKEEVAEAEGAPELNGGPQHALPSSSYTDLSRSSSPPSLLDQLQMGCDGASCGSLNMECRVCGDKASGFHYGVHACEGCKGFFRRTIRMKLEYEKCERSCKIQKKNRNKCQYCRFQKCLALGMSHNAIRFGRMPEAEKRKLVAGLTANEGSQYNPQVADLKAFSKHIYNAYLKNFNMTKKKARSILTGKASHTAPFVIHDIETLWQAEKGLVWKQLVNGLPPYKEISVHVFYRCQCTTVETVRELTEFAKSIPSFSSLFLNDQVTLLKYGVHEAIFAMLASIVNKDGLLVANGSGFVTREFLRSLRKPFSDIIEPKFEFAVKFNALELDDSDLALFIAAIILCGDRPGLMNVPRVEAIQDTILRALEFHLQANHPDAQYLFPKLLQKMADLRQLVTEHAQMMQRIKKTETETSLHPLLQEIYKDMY

For the compound `Cc1cccc(C(=O)O)c1`, the compound was called inactive in assay [1], in [2], in assay [3], in assay [4], in assay [5] and in assay [6]. In addition, the call in [7], in assay [8], in assay [9], in assay [10] and in assay [11] was inactive.

As to `CC[C@H]1OC(=O)[C@H](C)[C@@H](O[C@H]2C[C@@](C)(OC)[C@@H](O)[C@H](C)O2)[C@H](C)[C@@H](O[C@@H]2O[C@H](C)C[C@H](N(C)C)[C@H]2O)[C@](C)(O)C[C@@H](C)C(=NOCOCCOC)[C@H](C)[C@@H](O)[C@]1(C)O`, the call in [1], in assay [2], in assay [3], in assay [4], in assay [12] and in [13] was inactive. In addition, the result in assay [7], in assay [9] and in [11] was inactive.

As a reminder, the AC50 is the concentration giving half of the maximal activity seen. Turning to `CN(C)c1ccc(C(=N)c2ccc(N(C)C)cc2)cc1`, the AC50 was 0.162 µM (active) in assay [1] and 29.4 µM (active) in assay [5]. The result in assay [2], in assay [3], in assay [4], in [6], in assay [9] and in assay [10] was inactive. For the same compound, in assay [11], the compound was classed as inactive.

Take `O=C(OCC1CCC2OC2C1)C1CCC2OC2C1` (stereo not given): the compound was called inactive in [1], in assay [2], in assay [3], in [4] and in assay [5].

Regarding `c1cc(N(CC2CO2)CC2CO2)ccc1OCC1CO1` (stereo not given), the AC50 is 27 µM (active) in assay [1]; 163 µM (active) in assay [2]; 48.4 µM (active) in assay [3]; 25.4 µM (active) in [4]; 20.3 µM (active) in [12]. Also, the call in assay [8], in assay [9] and in assay [10] was inactive.

With `O=P(O)(O)Oc1ccccc1`, the compound was called inactive in assay [1], in [2], in [3], in [4], in assay [5] and in [6]. Besides, the compound was classed as inactive in assay [7].

With `CCCC(=O)OCc1ccccc1`, the result in [1], in [2], in assay [3], in assay [4], in assay [5] and in [7] was inactive. Moreover, the result in assay [11] was inactive.

For the compound `FC(F)=C(F)OC(F)(F)C(F)(F)C(F)(F)F`, the result in assay [1], in assay [2], in assay [3], in assay [4], in assay [5] and in assay [6] was inactive. In addition, the outcome in assay [14], in assay [8] and in assay [9] was inactive.
